Measured values: PubChem BioAssay AID1053175 (ICCB-Longwood Screening Facility, Harvard Medical School, 2014)
Among all 330,000 compounds or so, about 700 (0.21%) were called active. This excerpt belongs to a sample that is enriched for actives. Values without a mark were called inactive.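 How the source made its calls: active means OD600 absorbance below the run mean of sample wells minus 3.6 SD, in any replicate (cut at about 0.56 in these data); inactive means the rest.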

Assay: antibacterial activity against Escherichia coli – OD600, primary screen (AID 1053175)
Conditions: Escherichia coli growth, OD600, 23 h; hits give low values
With CCCCCCCCCCCCn1ccc(=N)cc1 the OD600 absorbance was 0.07 (active).
With CN1CCN(N=Cc2c[nH]c3ccccc23)CC1 the OD600 absorbance was 0.702.
With Nc1nonc1C(=O)NN=Cc1ccc([N+](=O)[O-])o1 the OD600 absorbance was 0.449 (active).
With COC(=O)C1=C(c2ccc(S(C)(=O)=O)cc2)CC2CCC1N2C(=O)NCc1ccc(F)cc1 (stereo not given) the OD600 absorbance was 0.701.
CCN(CC)c1ccc([N+](=O)[O-])c2cccnc12 gave an OD600 absorbance of 0.662.
COCCNC(=O)N1C2CCC1C(C(=O)OC)=C(c1ccc(OC(F)(F)F)cc1)C2 (stereo not given) showed an OD600 absorbance of 0.679.
In the case of COc1ccc(N2C(=O)/C(=C/c3ccco3)C(=O)NC2=S)cc1, the OD600 absorbance was 0.67.
In the case of C[C@]12CCC3c4ccc(O)c(O)c4CCC3C1CCC2O (stereo not given in full), the OD600 absorbance was 0.667.
With O=[N+]([O-])c1cnc2ccc3ccccc3c2c1 the OD600 absorbance was 0.447 (active).
With COc1cccc(N2C(=O)NC(=O)/C(=C\c3ccc([N+](=O)[O-])s3)C2=O)c1 the OD600 absorbance was 0.482 (active).
With C=C1C(=O)OC2CC(C)C3C=CC(=O)[C@@]3(C)C(O)C12 (stereo not given in full) the OD600 absorbance was 0.625.
Oc1ccc(C=NNP(=S)(c2ccccc2)c2ccccc2)cc1O showed an OD600 absorbance of 0.685.
For CC12CCC3C(CCC4CC(=NO)CCC43C)C1CCC2O (stereo not given), the OD600 absorbance was 0.701.
In the case of COC(=O)C1=C(c2ccc(F)cc2OCc2ccccc2)CC2CCC1N2C(=O)NCc1ccco1 (stereo not given), the OD600 absorbance was 0.626.
For COC(=O)C1=C(c2cccc(OC)c2OC)CC2CCC1N2C(=O)N1CCOCC1 (stereo not given), the OD600 absorbance was 0.685.
For CNC(=O)Nc1ccc(C(=O)NN=CC23CC[C@@H](O)CC2(O)CC[C@@H]2[C@@H]3CCC3(C)C(C4=CC(=O)OC4)CCC23O)cc1 (stereo not given in full), the OD600 absorbance was 0.72.
COC(=O)C1=C(c2ccc(OC(F)(F)F)cc2)CC2CCC1N2C(=O)NC1CC1 (stereo not given) showed an OD600 absorbance of 0.688.
O=C1NC(=O)N(c2ccccc2)C(=O)/C1=C/c1ccc([N+](=O)[O-])s1 gave an OD600 absorbance of 0.531.
For Cc1ccc(-n2c(-c3ccc([N+](=O)[O-])cc3)nc3ccccc3c2=O)cc1, the OD600 absorbance was 0.718.
COc1ccc(-n2c(C=C3C(=O)Nc4ccccc43)nc3ccccc3c2=O)cc1 gave an OD600 absorbance of 0.706.
